Laboratory results: PubChem BioAssay AID588856 (National Center for Advancing Translational Sciences (NCATS), 2011)
Several values for one entry are separate records, joined by “and”; a condition that tells them apart may be missing. Equal values may be shown once. Among all 410,000 compounds or so, about 3,100 (0.76%) were called active. The call rests on the fitted dose curve; in most records, active means well fitted cell-killing curve with a large enough effect; inactive means no such curve, though single readings can be large or run the other way. Many of the other results were omitted from the sample, so actives are more common in it than they were. A structure can be active in one record and inactive in another.
Potency means the concentration at half of the fitted maximal effect.

Assay: qHTS for Inhibitors of TGF-b: Cytotox Counterscreen
Conditions: HepG2 CAGA-GFP viability, ATP luminescence, 18 h; series mostly up to 46.1 µM; activity change, negative = cytotoxicity: at the top concentration
Text: TGF-b is a main component in the TGF-b signaling pathway which plays diverse roles in cellular and development pathways. TGF-b is mediated by transcription factors called "Smads". Although the Smad-dependent pathway is the primary canonical TGF-b signaling mode, TGF-b1 can also activate alternative signaling pathways, including those involving MAPK (ERK, JNK and p38). This interaction may mediate or enhance Smad-dependent responses, or can exert Smad-independent effects. The complexity of this signaling cascade allows the TGF-b superfamily to perform unique, overlapping or redundant functions. We believe that targeting the TGF-beta pathway at the Smad-transcription factor level may eliminate the consequences of disrupting the entire pathway and offer specificity without affecting other signaling pathways. Smad3 is the primary transducer of TGF-b's signals and Smad3 regulates many functions attributed to TGF-b signaling. We hypothesize that Smad3 inhibitors will selectively eliminate Smad3-specific TGF-beta signals without undesired off-target effects. We aim to identify Smad3-small molecule antagonists using a quantitative high throughput screening (qHTS) approach.
A high-throughput assay was developed to screen the NIH Molecular Libraries Small Molecule Repository (MLSMR). This is a cell based assay, where TGF-b is tagged with GFP. This is a counterscreen that evaluates the cytotoxicity of the compounds that were screened in the primary cell-based screen (AID 588855).
MH087449NIH Chemical Genomics Center [NCGC]
NIH Molecular Libraries Probe Centers Network [MLPCN]
Assay Submitter (PI): Sushil Rane, National Institute of […]
Suspensions of trypsinized HEPG2 CAGA-GFP cells were dispensed into white, tissue culture-treated, solid 1536-well plates at 5uL/well (1000 cells/well final concentration) in DMEM medium supplemented with 1% FBS. Plates were incubated at 37 degrees C for 2 hours, after which 23 nL of compounds or DMSO were delivered to each well using a pin tool. One uL of recombinant TGF-beta in DMEM (1% FBS) was then dispensed (500 pg/mL final concentration), and plates were incubated at 37 degrees C for 18 hours. Two uL of CellTiter Glo (Promega), a luminescence-based viability reagent, was dispensed, followed by a 10 minute room temperature incubation. The plates were then measured on a PerkinElmer ViewLux plate reader for luminescence (clear filter) using a 5 second exposure. The %Activity was determined from the corrected luminescence values. Wells containing media only (no cells) were used to normalize %Activity of identified toxic compounds; media-only wells corresponded to 100%Activity (complete cell-killing), while DMSO-dosed cell controls were used to normalize 0%Activity (no toxicity).
Concentration-response curves were fitted to the signals arising from the resulting luminescence. The concentration-effect curves were then classified based on curve quality (r2), response magnitude and degree of measured activity, and compounds were subsequently categorized based on their curve class.
In the case of Cc1cccc(NC(=O)c2ccc(COc3ccccc3[N+](=O)[O-])o2)n1, the “activity change, negative = cytotoxicity” value is reported as -26.2% (inactive). For CCN(C(=O)Cn1c(=O)nc(-c2ccccc2)c2cc(Cl)ccc21)c1cccc(C)c1, the “activity change, negative = cytotoxicity” value was 6.33% (inactive). With COc1ccc(-c2cc(C(=O)NCc3cc(OC)c(OC)c(OC)c3)[nH]n2)cc1 the “activity change, negative = cytotoxicity” value was -6% (inactive). With O=C(Nc1ccc2oc(-c3ccc(O)c(Br)c3)nc2c1)c1cc2ccccc2o1 the “activity change, negative = cytotoxicity” value was -4.99% (inactive). For O=C(Nc1ccc(Br)cn1)c1ccc([N+](=O)[O-])o1, the Potency was 17.8 µM (active). In the case of COc1ccc(CNC(=O)C2=Cc3cccc(OC)c3OC2)cc1OC, the “activity change, negative = cytotoxicity” value is reported as 6.48% (inactive). For Cc1nn(C)c2c1c(C(F)(F)F)cc(=O)n2C(C)C(=O)NCc1ccc(Cl)cc1 (configuration not stated), the “activity change, negative = cytotoxicity” value was -0.512% (inactive). In the case of CN(C)Cc1cn(-c2ccccc2)nc1-c1ccccc1, the “activity change, negative = cytotoxicity” value is reported as -26.4% (inactive). For COc1cc(NC(=O)CCn2nc(C)cc2C)cc(OC)c1OC, the “activity change, negative = cytotoxicity” value was -1.73% (inactive). With COC(=O)c1cc(C)sc1NC(=O)CC1Nc2ccccc2NC1=O (configuration not stated) the “activity change, negative = cytotoxicity” value was -1.34% (inactive). With COC(=O)c1ccc(NC(=O)CN(c2ccc(C)cc2)S(=O)(=O)c2c(C)n[nH]c2C)cc1 the “activity change, negative = cytotoxicity” value was -4.61% (inactive). With CCc1cccc(NC(=O)c2cc(-c3ccccc3)n[nH]2)c1 the “activity change, negative = cytotoxicity” value was -12.5% (inactive). With CN(C)c1ccc(/C=C/c2c3ccccc3nc3ccccc23)cc1 the “activity change, negative = cytotoxicity” value was 1.81% (inactive). With CN(Cc1ccccc1)c1ncnc2onc(-c3ccc(F)cc3)c12 the “activity change, negative = cytotoxicity” value was -7.14% (inactive). With Cc1ccc(-c2cn3c(n2)sc2cc(C(=O)NCc4cccs4)ccc23)c(C)c1 the “activity change, negative = cytotoxicity” value was -1.61% (inactive). With O=C1CN(Cc2ccccc2)S(=O)(=O)c2ccccc21 the “activity change, negative = cytotoxicity” value was -3% (inactive). In the case of COc1ccc(CN2C(CC(=O)Nc3cccnc3)c3ccc(C(F)(F)F)cc3S2(=O)=O)cc1 (configuration not stated), the “activity change, negative = cytotoxicity” value is reported as -2.15% (inactive). With O=C(Nc1ccc2c(c1)OCCO2)C(C1CC1)N1CCC(Cc2ccccc2)CC1 (configuration not stated) the Potency was 15.8 µM (active). With COc1cc(C(=O)N2CCC(c3ccncc3)CC2)cc(OC)c1OC the “activity change, negative = cytotoxicity” value was -29.2% (inactive). In the case of CC(=O)OCC(NC(=O)C(Cc1ccccc1)NC(=O)OC(C)(C)C)C1OC(n2ccc(=O)[nH]c2=O)C(OC(C)=O)C1OC(C)=O (configuration not stated), the “activity change, negative = cytotoxicity” value is reported as 5.66% (inactive). For O=C(Cc1csc(Nc2nc(=S)[nH]c3ccccc23)n1)NCCCN1CCN(c2cccc(Cl)c2)CC1, the “activity change, negative = cytotoxicity” value was -22.2% (inactive). In the case of CCN(CC(=O)Nc1c(F)cccc1F)C(=O)c1ccc(S(=O)(=O)N2CCCCC2)cc1, the “activity change, negative = cytotoxicity” value is reported as 2% (inactive). In the case of Cc1ccc(F)cc1S(=O)(=O)N1CCC(c2nc3ccccc3s2)CC1, the “activity change, negative = cytotoxicity” value is reported as -8.96% (inactive). In the case of O=c1[nH]c(CCl)nc2cc(-c3ccc(Cl)cc3)sc12, the Potency is reported as 4.47 µM (active). For Clc1cccc[n+]1CCCC[n+]1ccccc1Cl, the “activity change, negative = cytotoxicity” value was -52% (inactive). In the case of CC(C)c1ccc(S(=O)(=O)Nc2ccc(O)c(Sc3nc4ccccc4s3)c2)cc1, the Potency is reported as “inactive”. For C[N+]1(CC(=O)c2cccs2)CCOCC1, the “activity change, negative = cytotoxicity” value was -3.11% (inactive). For O=C(c1ccco1)N(Cc1cccs1)c1ccc(O)cc1, the “activity change, negative = cytotoxicity” value was -6.33% (inactive). For CC(C)(C)c1ccc(C(=O)C[N+]2(C)CCCc3ccccc32)cc1 (configuration not stated), the “activity change, negative = cytotoxicity” value was -29.9% (inactive). For Cc1ccc(-c2cc(C(F)(F)F)c(C#N)c(SCC(=O)Nc3ccccc3)n2)cc1, the “activity change, negative = cytotoxicity” value was -57.5% (inactive). For CCOc1ccccc1CNC(=O)c1ccc2c(c1)nc1n2CCC(C)C1 (configuration not stated), the “activity change, negative = cytotoxicity” value was 0.917% (inactive). With COCCNC(=O)c1ccc2c(c1)N(Cc1cccc(Cl)c1)C(=O)c1ccccc1S2(=O)=O the “activity change, negative = cytotoxicity” value was -23.1% (inactive). In the case of COc1cc(OC)cc(C(=O)Nc2ccc3nc(Nc4cccc(C(F)(F)F)c4)cc(C)c3c2)c1, the “activity change, negative = cytotoxicity” value is reported as -36.6% (inactive). In the case of Cc1nc(SCC(=O)Nc2ccc(C(=O)O)cc2)n[nH]1, the “activity change, negative = cytotoxicity” value is reported as -5.27% (inactive). For CCCS(=O)(=O)c1ncc(Cl)c(C(=O)Nc2scc(-c3ccccc3)c2C(=O)OCC)n1, the Potency was 11.2 µM (active). For COc1cccc(CNc2nc(NCc3ccccc3OC)nc3ccsc23)c1, the Potency was 11.2 µM (active). In the case of CCCCC(=O)OC1=CN(Cc2ccccc2)S(=O)(=O)c2ccccc21, the “activity change, negative = cytotoxicity” value is reported as -4.26% (inactive). For CCOc1cccc2cc(-c3cn4c(n3)sc3cc(C)ccc34)c(=O)oc12, the “activity change, negative = cytotoxicity” value was -0.0206% (inactive). With COc1ccc(CNC(=O)c2cc3c(=O)[nH]c4ccc(C)cc4c3s2)c(OC)c1 the “activity change, negative = cytotoxicity” value was -25.2% (inactive). With CCc1ccc(NS(=O)(=O)c2ccc3[nH]cc(C(=O)NCCc4cccc(C)c4)c(=O)c3c2)cc1 the “activity change, negative = cytotoxicity” value was -5.43% (inactive). In the case of O=C(O)c1ccc(Cn2c(SCc3ccc(F)cc3)nc3ccncc32)cc1, the “activity change, negative = cytotoxicity” value is reported as -0.167% (inactive). For CCN(CC)/[N+]([O-])=N/Oc1cc(O/[N+]([O-])=N/N2CCCC2CO)c([N+](=O)[O-])cc1[N+](=O)[O-] (configuration not stated), the “activity change, negative = cytotoxicity” value was -4.3% (inactive). With CCOC(=O)C[C@H]1c2ccc(C(F)(F)F)cc2S(=O)(=O)N1c1ccccc1 the Potency was “inactive and 7.08 µM (active)”. For CCN(Cc1ccccc1)Cc1c(O)ccc2c(=O)c(-c3ccc(Cl)cc3Cl)coc12, the “activity change, negative = cytotoxicity” value was -1.33% (inactive). With Cc1ccc2c(=O)cc(C(=O)Nc3sc4c(c3C(=O)NCc3cccnc3)CCCC4)oc2c1 the “activity change, negative = cytotoxicity” value was -33.8% (inactive). With Cc1cccc(CS(=O)(=O)c2ncc(Cl)c(C(=O)Nc3ccc(F)cc3)n2)c1 the Potency was 10 µM (active). With CN(Cc1ccccc1)CC(O)COc1ccc(CNCc2cc3ccccc3s2)cc1 (configuration not stated) the Potency was 11.2 µM (active).
